In the supplement of paper PMC10849652:
The full data set covers some 7,900 targets. This sample favours those with a hit. About 0.6% of all pairs of compound and target were hits. A number with no mark means an inactive call.

How the values were obtained:
Experiment in all cases: log2 fold change, soluble protein after heating vs DMSO (PISA); higher = thermal stabilisation; K562 cells, 10 uM, 30 min; active = over 0.2 and 3.5 SD of the protein, either way, in both replicates (recomputed)
[1] = compound: NC(=O)Nc1cc(-c2cccc(F)c2)sc1C(=O)N[C@H]1CCCNC1
Method in brief: (§1)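 K562 cells at 2×10^6 cells/mL were given 10 μM compound for 30 min. Aliquots then went through 3 min of heating across 48°C-58°C, were pooled, and were extracted in PBS with 0.5% NP-40 at 4°C, and the supernatant after 21,000xg for 90 min was quantified by TMTpro 16plex LC-MS/MS with channel sums equalised. Thermal stability relative to control samples, from duplicates, is given as log2 fold change.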

[2] = compound: NC(=O)c1cnc(N[C@@H]2CCCC[C@@H]2N)nc1Nc1cccc(-n2nccn2)c1
Method in brief: as §1

[3] = compound: NC1(c2ccc(-c3nc4ccn5c(=O)[nH]nc5c4cc3-c3ccccc3)cc2)CCC1
Method in brief: as §1

[4] = compound: NCC(=O)Nc1ccc(-n2nc(C(F)(F)F)cc2-c2ccc3c(ccc4ccccc43)c2)cc1
Method in brief: as §1

entinostat = compound: Nc1ccccc1NC(=O)c1ccc(CNC(=O)OCc2cccnc2)cc1 [entinostat]
Method in brief: as §1

vorinostat = compound: O=C(CCCCCCC(=O)Nc1ccccc1)NO [vorinostat]
Method in brief: as §1

citarinostat = compound: O=C(CCCCCCNC(=O)c1cnc(N(c2ccccc2)c2ccccc2Cl)nc1)NO [citarinostat]
Method in brief: as §1

silmitasertib = compound: O=C(O)c1ccc2c(c1)nc(Nc1cccc(Cl)c1)c1ccncc12 [silmitasertib]
Method in brief: as §1

[5] = compound: O=C1NC(=O)C(c2cnc3ccccn23)=C1c1cn2c3c(cc(F)cc13)CN(C(=O)N1CCCCC1)CC2
Method in brief: as §1

[6] = compound: c1cc(OCCN2CCCCC2)cc(-c2n[nH]c3ccc(-c4nnc[nH]4)cc23)c1
Method in brief: as §1

Sequence of UniProt P07948 (P07948 whole entry, looked up): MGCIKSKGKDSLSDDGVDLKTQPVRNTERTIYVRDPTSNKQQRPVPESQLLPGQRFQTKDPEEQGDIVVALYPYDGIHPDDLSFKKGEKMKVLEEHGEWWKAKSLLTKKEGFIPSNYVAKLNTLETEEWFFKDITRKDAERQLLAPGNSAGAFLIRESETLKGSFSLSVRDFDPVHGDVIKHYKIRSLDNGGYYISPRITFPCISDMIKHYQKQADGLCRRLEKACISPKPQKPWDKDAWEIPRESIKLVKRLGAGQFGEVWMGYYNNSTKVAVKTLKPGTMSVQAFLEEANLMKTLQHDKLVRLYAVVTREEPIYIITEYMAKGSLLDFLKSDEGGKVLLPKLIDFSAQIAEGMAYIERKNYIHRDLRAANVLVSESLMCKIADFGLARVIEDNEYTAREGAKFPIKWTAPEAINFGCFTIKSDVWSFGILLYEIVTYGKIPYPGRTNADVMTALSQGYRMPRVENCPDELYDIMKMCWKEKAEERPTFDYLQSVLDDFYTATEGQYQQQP
Sequence of UniProt Q96GA3 (Q96GA3 whole entry, looked up): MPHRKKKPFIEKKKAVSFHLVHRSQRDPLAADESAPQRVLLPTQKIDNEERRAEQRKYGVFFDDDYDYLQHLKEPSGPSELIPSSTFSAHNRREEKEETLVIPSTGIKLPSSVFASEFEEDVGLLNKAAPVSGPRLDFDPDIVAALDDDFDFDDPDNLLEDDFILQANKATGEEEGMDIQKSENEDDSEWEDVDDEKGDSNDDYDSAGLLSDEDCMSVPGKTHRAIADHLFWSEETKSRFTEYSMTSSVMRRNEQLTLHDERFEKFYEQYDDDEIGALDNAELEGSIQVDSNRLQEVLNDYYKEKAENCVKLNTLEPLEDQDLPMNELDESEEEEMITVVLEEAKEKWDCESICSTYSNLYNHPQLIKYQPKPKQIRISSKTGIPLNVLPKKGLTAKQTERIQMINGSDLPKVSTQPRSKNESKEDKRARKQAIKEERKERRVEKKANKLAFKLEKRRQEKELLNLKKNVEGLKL
Sequence of UniProt Q9H3F6 (Q9H3F6 whole entry, looked up): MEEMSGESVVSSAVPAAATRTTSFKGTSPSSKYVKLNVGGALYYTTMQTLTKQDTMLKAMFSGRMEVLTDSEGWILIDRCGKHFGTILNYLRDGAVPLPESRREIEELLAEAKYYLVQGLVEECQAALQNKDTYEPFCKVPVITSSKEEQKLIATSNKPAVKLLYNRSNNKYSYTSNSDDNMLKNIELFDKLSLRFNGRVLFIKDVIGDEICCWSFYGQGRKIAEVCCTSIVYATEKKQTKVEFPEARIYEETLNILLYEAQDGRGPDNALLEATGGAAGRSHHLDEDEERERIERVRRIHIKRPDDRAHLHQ
Sequence of UniProt Q9UIQ6 (Q9UIQ6 whole entry, looked up): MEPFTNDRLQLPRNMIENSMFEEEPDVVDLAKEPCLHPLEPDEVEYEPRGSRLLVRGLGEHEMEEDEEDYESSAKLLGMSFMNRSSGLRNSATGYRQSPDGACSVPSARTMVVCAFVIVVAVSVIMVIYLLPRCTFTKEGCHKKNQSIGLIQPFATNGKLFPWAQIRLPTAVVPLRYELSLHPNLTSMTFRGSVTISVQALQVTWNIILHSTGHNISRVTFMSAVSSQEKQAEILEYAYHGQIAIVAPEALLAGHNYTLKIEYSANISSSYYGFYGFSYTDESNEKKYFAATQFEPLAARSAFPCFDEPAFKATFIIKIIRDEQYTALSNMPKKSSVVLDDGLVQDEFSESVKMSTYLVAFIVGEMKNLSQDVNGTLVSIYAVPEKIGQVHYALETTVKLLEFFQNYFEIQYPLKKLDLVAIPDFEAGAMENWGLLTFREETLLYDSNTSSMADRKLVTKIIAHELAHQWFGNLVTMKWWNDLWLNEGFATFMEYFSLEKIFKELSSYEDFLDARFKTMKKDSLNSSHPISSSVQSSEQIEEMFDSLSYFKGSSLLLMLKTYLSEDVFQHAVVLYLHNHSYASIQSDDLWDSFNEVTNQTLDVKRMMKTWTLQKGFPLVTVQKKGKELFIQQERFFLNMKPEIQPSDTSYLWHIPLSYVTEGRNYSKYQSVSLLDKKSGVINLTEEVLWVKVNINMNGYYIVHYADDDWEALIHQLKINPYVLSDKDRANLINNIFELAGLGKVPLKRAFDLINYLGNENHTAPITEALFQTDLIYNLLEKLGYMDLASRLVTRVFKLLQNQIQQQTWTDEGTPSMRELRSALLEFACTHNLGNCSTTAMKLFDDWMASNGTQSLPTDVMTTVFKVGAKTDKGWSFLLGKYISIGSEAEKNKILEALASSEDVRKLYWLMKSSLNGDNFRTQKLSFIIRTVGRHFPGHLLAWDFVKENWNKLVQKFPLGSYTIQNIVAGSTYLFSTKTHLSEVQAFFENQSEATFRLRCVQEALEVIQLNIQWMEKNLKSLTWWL
Sequence of UniProt P27448 (P27448 whole entry, looked up): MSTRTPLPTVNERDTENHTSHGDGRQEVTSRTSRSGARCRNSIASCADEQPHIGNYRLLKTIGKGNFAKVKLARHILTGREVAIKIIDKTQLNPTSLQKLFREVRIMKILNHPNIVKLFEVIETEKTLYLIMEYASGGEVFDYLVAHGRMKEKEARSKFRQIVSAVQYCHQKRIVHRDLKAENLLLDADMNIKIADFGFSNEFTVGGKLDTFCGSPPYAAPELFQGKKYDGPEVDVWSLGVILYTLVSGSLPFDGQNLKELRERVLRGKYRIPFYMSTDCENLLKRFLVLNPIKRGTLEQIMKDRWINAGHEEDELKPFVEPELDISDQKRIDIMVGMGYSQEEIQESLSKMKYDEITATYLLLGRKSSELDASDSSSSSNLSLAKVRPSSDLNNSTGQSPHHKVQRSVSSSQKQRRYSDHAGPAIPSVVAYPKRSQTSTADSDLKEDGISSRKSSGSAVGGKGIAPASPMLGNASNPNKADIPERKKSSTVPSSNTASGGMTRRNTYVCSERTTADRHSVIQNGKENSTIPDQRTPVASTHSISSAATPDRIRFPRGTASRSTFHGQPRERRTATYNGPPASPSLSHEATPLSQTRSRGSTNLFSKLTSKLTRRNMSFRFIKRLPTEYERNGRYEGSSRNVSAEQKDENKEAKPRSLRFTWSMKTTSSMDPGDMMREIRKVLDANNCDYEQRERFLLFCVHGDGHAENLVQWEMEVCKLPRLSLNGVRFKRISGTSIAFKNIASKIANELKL
Sequence of UniProt Q9Y2U8 (Q9Y2U8 whole entry, looked up): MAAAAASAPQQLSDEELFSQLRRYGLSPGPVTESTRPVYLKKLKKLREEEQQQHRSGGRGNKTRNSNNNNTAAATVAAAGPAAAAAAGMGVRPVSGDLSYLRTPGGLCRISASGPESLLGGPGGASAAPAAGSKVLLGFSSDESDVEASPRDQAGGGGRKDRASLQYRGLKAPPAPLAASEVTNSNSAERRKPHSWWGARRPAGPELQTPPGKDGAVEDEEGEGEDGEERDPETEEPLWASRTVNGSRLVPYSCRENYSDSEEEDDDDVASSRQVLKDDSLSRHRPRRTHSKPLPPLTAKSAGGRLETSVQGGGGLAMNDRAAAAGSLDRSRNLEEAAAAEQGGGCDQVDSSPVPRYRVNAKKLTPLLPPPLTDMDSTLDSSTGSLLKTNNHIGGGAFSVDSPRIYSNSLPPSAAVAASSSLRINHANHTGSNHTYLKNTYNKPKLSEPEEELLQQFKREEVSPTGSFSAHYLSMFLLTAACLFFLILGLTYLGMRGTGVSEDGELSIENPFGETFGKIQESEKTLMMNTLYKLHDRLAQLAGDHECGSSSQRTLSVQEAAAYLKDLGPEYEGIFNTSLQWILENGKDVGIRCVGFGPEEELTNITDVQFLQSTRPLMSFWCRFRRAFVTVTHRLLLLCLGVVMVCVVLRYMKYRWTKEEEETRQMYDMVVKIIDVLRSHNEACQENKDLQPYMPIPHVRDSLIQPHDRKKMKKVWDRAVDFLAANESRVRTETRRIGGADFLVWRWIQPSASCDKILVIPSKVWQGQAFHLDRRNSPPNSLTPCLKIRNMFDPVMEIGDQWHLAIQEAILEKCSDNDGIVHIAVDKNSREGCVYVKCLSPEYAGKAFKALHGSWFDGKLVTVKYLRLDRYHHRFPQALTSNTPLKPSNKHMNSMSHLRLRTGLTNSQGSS
Sequence of UniProt P45983 (P45983 whole entry, looked up): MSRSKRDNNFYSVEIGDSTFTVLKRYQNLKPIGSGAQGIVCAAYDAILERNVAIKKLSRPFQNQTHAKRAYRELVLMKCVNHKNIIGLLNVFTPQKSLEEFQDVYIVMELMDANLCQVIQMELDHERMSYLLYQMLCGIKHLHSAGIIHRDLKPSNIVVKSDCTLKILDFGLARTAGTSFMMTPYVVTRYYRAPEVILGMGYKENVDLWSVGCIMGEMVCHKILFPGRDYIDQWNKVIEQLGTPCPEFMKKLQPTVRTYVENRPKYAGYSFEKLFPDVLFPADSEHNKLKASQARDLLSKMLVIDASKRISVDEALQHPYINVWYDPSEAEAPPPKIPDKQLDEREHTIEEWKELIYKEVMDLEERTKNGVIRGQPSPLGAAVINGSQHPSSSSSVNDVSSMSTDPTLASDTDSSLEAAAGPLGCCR
Sequence of UniProt O14733 (O14733 whole entry, looked up): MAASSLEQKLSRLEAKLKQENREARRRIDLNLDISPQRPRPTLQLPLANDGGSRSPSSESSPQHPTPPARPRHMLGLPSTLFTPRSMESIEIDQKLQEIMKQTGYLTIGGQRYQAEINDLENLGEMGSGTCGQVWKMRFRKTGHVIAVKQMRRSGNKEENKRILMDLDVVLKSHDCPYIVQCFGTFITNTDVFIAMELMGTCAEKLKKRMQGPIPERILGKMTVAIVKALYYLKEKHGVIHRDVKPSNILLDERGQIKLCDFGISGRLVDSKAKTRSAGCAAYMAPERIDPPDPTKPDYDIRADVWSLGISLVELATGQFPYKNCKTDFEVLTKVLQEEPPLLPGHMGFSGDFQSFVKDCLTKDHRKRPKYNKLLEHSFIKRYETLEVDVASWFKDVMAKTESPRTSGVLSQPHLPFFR

| Target | log2 fold change [1] | log2 fold change [2] | log2 fold change [3] | log2 fold change [4] | log2 fold change (entinostat) | log2 fold change (vorinostat) | log2 fold change (citarinostat) | log2 fold change (silmitasertib) | log2 fold change [5] | log2 fold change [6] |
| --- | --- | --- | --- | --- | --- | --- | --- | --- | --- | --- |
| LEMD3 (UniProt Q9Y2U8) | -0.206 | -0.029 | -0.142 | -0.116 | -0.017 | 0.035 | 0.053 | -0.068 | -0.077 | 0.057 |
| LYN (UniProt P07948) | 0.385 (active) | 0.048 | -0.048 | -0.016 | -0.006 | 0.058 | 0.017 | 0.176 | 0.022 | 0.143 |
| KIF13A (UniProt Q9H1H9) | -0.049 | -0.008 | -0.078 | -0.064 | 0.04 | -0.178 | -0.041 | 0 | -0.005 | -0.061 |
| LNPK (UniProt Q9C0E8) | 0.011 | 0.01 | 0.009 | 0.014 | -0.013 | -0.006 | 0.002 | 0.072 | -0.051 | -0.006 |
| KCTD10 (UniProt Q9H3F6) | 0.065 | 0.226 | 0.028 | 0.077 | -0.014 | -0.001 | -0.05 | -0.042 | -0.088 | -0.025 |
| IGFBP2 (UniProt P18065) | 0.026 | -0.043 | -0.242 | -0.037 | 0.04 | 0.351 | -0.068 | 0.267 | -0.143 | 0.064 |
| MAP2K3 isoform 3 (UniProt P46734) | -0.04 | -0.018 | -0.14 | -0.025 | 0.068 | 0.02 | -0.126 | -0.024 | -0.188 | -0.052 |
| LTV1 (UniProt Q96GA3) | 0.006 | 0.008 | 0.003 | 0.041 | 0.034 | -0.005 | -0.038 | 0.147 | 0.132 | -0.16 |
| LEO1 (UniProt Q8WVC0) | 0.003 | -0.06 | -0.028 | -0.11 | 0.005 | 0.088 | 0.009 | 0.068 | -0.153 | -0.055 |
| MAP2K7 isoform 4 (UniProt O14733) | 0.008 | -0.051 | -0.078 | -0.015 | 0.015 | 0.084 | 0.041 | -0.019 | -0.052 | -0.044 |
| MAPK8 isoform 3 (UniProt P45983) | -0.05 | -0.02 | -0.062 | -0.05 | 0.001 | -0.027 | -0.049 | 0.008 | -0.044 | 0.362 |
| MARK3 (UniProt P27448) | -0.125 | -0.181 | -0.006 | -0.113 | 0.064 | 0.139 | 0.103 | -0.02 | -0.017 | -0.317 |
| MAP4 (UniProt E7EVA0) | 0.162 | 0.165 | 0.144 | 0.105 | -0.096 | -0.018 | -0.164 | 0.003 | 0.106 | -0.075 |
| IPO13 (UniProt O94829) | 0.051 | -0.101 | -0.206 | -0.112 | 0.012 | 0.138 | 0.067 | 0.081 | -0.046 | -0.175 |
| LNPEP (UniProt Q9UIQ6) | 0.037 | 0.011 | -0.037 | 0.019 | -0.028 | -0.007 | 0.056 | 0.002 | 0.004 | -0.022 |
